CBFb-RUNX1 inh: blocks binding between human CBF-beta and RUNX1 | AlphaScreen CBFb-His/RUNX1-biotin binding, biochemical | AID 1477 | Potency, µM (highest dose often 59.8 µM), without a hit: top-dose activity, negative = inhibition, most hits filed as inhibitors | Q01196+Q13951 | 230,000 tested, under 10 active; active = well fitted curve in the direction sought with a large enough effect; inconclusive = small, poorly fitted or top-dose-only effect, or another doubt; inactive = no such curve, though single readings can be large; an effect the other way counts as inactive or inconclusive; also: % of control where 0% means no effect
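AlphaScreen binding: CBFb-His and RUNX1-biotin (30 nM each) preincubated 20 min, compound added for 15 min, then nickel and streptavidin beads for 90 min, all at room temperature. Disruption of the interaction by any mechanism counts as activity.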
KDM4E inh: inhibitors of human JMJD2E histone demethylase; JMJD2E catalytic domain, FDH-coupled NADH fluorescence (FDH is formaldehyde dehydrogenase); Potency, µM (titrated, usually from 57.1 µM), for inactives: at the top dose activity change, negative = inhibition, most hits filed as inhibitors; 1.6% of 230,000 active; AID 2147;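 also: potency is read from the fitted curve at half-maximal effect; 0% = wells with enzyme and -100% = buffer wells without enzyme; nearly all actives have a fitted effect of over 50% in size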
ALDH1A1 block: inhibitors of human aldehyde dehydrogenase 1A1; Purified ALDH1A1, NADH fluorescence, propionaldehyde substrate; Potency, µM (titrated, usually from 75.3 µM), for inactives: at the highest dose activity, negative = inhibition, usual class: inhibitors; 7.3% of 220,000 active;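 also: potency is read from the fitted curve at half-maximal effect; plate controls were no enzyme wells and a reference inhibitor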
Target sequence (P00352 whole entry, looked up): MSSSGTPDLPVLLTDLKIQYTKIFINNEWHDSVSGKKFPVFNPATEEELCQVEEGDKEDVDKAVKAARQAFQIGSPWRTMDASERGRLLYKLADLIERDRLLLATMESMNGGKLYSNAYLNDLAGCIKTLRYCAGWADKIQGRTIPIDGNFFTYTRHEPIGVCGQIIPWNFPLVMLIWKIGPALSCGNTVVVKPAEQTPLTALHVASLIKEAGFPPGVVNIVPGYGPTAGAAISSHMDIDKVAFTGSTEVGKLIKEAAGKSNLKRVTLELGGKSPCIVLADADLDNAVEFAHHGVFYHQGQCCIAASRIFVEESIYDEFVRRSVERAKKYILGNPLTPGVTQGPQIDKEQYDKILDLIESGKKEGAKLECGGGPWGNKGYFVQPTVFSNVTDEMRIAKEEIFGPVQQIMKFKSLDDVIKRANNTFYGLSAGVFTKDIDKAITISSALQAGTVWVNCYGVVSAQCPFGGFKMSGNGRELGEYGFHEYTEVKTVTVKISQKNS
HPGD block: inhibitors of human 15-hydroxyprostaglandin dehydrogenase (HPGD); P15428; purified HPGD, NADH fluorescence kinetic, PGE2 substrate; Potency, µM, for the others: at the top dose activity change, negative = inhibition, actives largely listed as inhibitors; 4.3% of 150,000 active; AID 894; also: potency is read from the fitted curve at half-maximal effect; % is scaled to controls: 0 for no effect and ±100 for the full control effect
Target sequence (P15428 whole entry, looked up): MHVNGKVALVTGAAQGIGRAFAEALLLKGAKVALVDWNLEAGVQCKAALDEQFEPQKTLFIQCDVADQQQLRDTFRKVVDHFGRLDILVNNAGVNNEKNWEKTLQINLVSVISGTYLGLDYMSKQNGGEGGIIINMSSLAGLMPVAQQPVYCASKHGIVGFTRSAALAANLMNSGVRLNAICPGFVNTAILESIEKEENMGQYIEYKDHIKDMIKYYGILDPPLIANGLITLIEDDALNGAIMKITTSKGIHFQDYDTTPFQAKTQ
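20 nM HPGD preincubated 15 min at room temperature with compound in 50 mM Tris-HCl pH 8, 0.01% Tween 20. Started with 1 mM NAD+ and 30 uM prostaglandin E2; NADH fluorescence (360/450 nm) read 5 times over 30-s intervals, last minus first.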
HTT cytoprotect: protects HTT-Q103 PC12 cells, measured by ATP. PC12 HTT-Q103 induced, cytoprotection, ATP luminescence, 40 h. Potency, µM (titrated, usually from 56.4 µM), without a hit: cytoprotection (ATP increase), most hits filed as activators. 0.14% of 230,000 active. AID 1471; active = well fitted curve in the direction sought with a large enough effect; inconclusive = small, poorly fitted or top-dose-only effect, or another doubt; inactive = no such curve, though single readings can be large; an effect the other way counts as inactive or inconclusive; also: potency is read from the fitted curve at half-maximal effect; % of control where 0% means no effect; nearly all actives have a fitted effect of over 45% in size
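Cells were plated at 1500 per well in phenol red-free DMEM with 5% equine and 5% calf serum. Tebufenozide (100 nM final) and compounds were added, then ATPlite reagent, and luminescence was read.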
HTT aggregate: reduces HttQ103-GFP aggregates in PC12 cells. PC12 HttQ103-GFP aggregates, Acumen cytometry, 40 h. 1.1% of 220,000 active. Potency, µM (titrated, usually from 46.1 µM), for the others: at the highest dose activity change, negative = inhibition, usual class: inhibitors. AID 1688; active = well fitted curve in the direction sought with a large enough effect; inconclusive = small, poorly fitted or top-dose-only effect, or another doubt; inactive = no such curve, though single readings can be large; an effect the other way counts as inactive or inconclusive; also: potency is read from the fitted curve at half-maximal effect; % is scaled to controls: 0 for no effect and ±100 for the full control effect; nearly all actives have a fitted effect of over 60% in size
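Ecdysone-promoter PC12 model expressing HTT exon 1 Q103 fused to GFP, induced by tebufenozide at 100 nM final. Compounds titrated; aggregates sized 1–25 µm scored on a 488 nm laser cytometer.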
* hit, by the source's call; ? = inconclusive; · = no result given; [ ] = another dose, or the depositor's remark. Shown are actives, neighbours in structure and some others; about 9.8% of the full set was active somewhere. Unless noted, calls follow the shape of the dose curve; as a rule, active = well fitted inhibition curve with a large enough effect (not every such curve was filed as active); inconclusive = small, poorly fitted or top-dose-only effect, or another doubt; inactive = no such curve, though single readings can be large or run the other way.

SMILES	CBFb-RUNX1 inh	KDM4E inh	ALDH1A1 block	HPGD block	HTT cytoprotect	HTT aggregate
Cc1cccc[n+]1CC(=O)Nc1cccc([N+](=O)[O-])c1	5%	-13%	9%	·	-4%[10 µM]	-5%[9.22 µM]
O=C1CC(c2ccc(O)c(O)c2)Oc2cc(O)cc(O)c21 (stereo not given)	3%	28µM*	?	?	-182%	-8%[9.22 µM]
COC(=O)C1CCN(C2=C(NS(=O)(=O)c3ccc(Cl)cc3)C(=O)c3ccccc3C2=O)CC1	·	-8%	·	·	-14%[10 µM]	-37%[9.22 µM]
O=S(=O)(c1ccc2ccccc2c1)N1CCC(c2nc(-c3ccncc3)no2)CC1	-2%	?	-6%	-14%	16%[10 µM]	-31%
Cc1cccc(-n2cc[nH]c2=S)c1C	4%	-9%	11µM*	·	-13%[10 µM]	?
Cn1cc([N+](=O)[O-])c(C(=O)N/N=C/c2cc3c(cc2Br)OCO3)n1	-6%	-13%	?	·	4%[10 µM]	5%[9.22 µM]
Cc1cccc(NC(=O)C(=O)NCc2ccc3c(c2)OCO3)c1C	4%	-22%	12%	·	26%[10 µM]	22%[9.22 µM]
N#C/C(=C\c1cccc(Cl)c1)C(=O)c1ccccc1	-12%	?	0.71µM*	·	-11%[10 µM]	-11%[9.22 µM]
COc1cc(CC(=O)Nc2ccc(Cl)c(C(F)(F)F)c2)cc(OC)c1OC	11%	-1%	-3%	-14%	22%[10 µM]	10µM*
Cc1onc(-c2ccccc2)c1C(=O)NC(=S)NNC(=O)c1ccco1	-7%	-23%	·	·	19%[10 µM]	-14%[9.22 µM]
S=c1[nH]nc(-c2ccccn2)n1/N=C/c1ccc(-c2ccccc2Cl)o1	·	-7%	?	·	-8%	-14%
Cc1ccc(S(=O)(=O)Nc2ccc(NC(=O)CN3CCCCC3)cc2)cc1	8%	2%	-2%	2%	-5%	2%
O=[N+]([O-])c1ccc2c(c1N1CCCCC1)=NC1(CCCCC1)[N+]=2[O-]	-26%	-20%	·	·	-1%[10 µM]	4%[9.22 µM]
CN1CCN(c2ccc([N+](=O)[O-])cc2C(=O)c2ccc(Br)cc2)CC1	-5%	-2%	28µM*	-12%	-66%	3%
COc1cc(CN2CCCC(CO)(Cc3cccc(Cl)c3)C2)cc2c1OCO2 (stereo not given)	0%	0%	?	·	2%[10 µM]	12%[9.22 µM]
CCC(C)C1NC(=O)C(Cc2ccc(O)cc2)NC(=O)C(N)CSSCC(C(=O)N2CCCC2C(=O)NC(CC(C)C)C(=O)NCC(N)=O)NC(=O)C(CC(N)=O)NC(=O)C(CCC(N)=O)NC1=O (stereo not given)	-15%	·	·	·	8%	1%
CCN(CC)S(=O)(=O)c1ccc(OC)c(NC(=O)c2cccc(C)c2[N+](=O)[O-])c1	2%	1%	5.6µM*	·	·	-3%
CCCn1c(SCC(=O)c2ccc(CC)cc2)n[nH]c1=O	1%	2%	-4%	-19%	?	0.89µM*
Cc1ccc(Cn2c(SC3CCOC3=O)nc3ccccc3c2=O)cc1 (stereo not given)	8%	6%	?	-9%	19%[10 µM]	-7%
O=c1n(-c2ccc(Br)cc2)cnn1-c1ncccc1[N+](=O)[O-]	1%	10%	7%	·	-58%	4%[9.22 µM]
COc1cc(NC(=S)Nc2cccc(C)n2)cc(OC)c1OC	1%	7%	5%	·	-10%	6%
O=C(Oc1ccc(-c2cnc3ccccc3n2)cc1)c1cc([N+](=O)[O-])ccc1Cl	-11%	2%	0.22µM*	-15%	-23%	-1%
Cn1c(=O)c2c(nc(NCC3CCCO3)n2Cc2cccc(Br)c2)n(C)c1=O (stereo not given)	-2%	5%	9%	-8%	-25%	0%
Cc1cc(NC(=O)CCOc2ccc(F)cc2)no1	-1%	-6%	0.71µM*	·	-13%[10 µM]	18%[9.22 µM]
CCN1CCN(C(=S)Nc2ccc3nc4n(c(=O)c3c2)CCCCC4)CC1	1%	?	?	·	-32%	7%
SMILES	CBFb-RUNX1 inh	KDM4E inh	ALDH1A1 block	HPGD block	HTT cytoprotect	HTT aggregate
NS(=O)(=O)c1ccc(-n2cccc2C=O)cc1	8%	-4%	-2%	·	2%	-13%
CCn1c(O)c(N=NC(=O)CNc2ccc(C)cc2)c2ccccc21	-15%	-4%	-16%	-5%	15%[10 µM]	-5%
COc1ccc(-c2nn(-c3ccccc3)cc2/C=N/NC(=O)c2ccc(Br)o2)cc1	2%	?	?	?	-40%	3.5µM*
O=C(NCCO)c1cccc2c1C(=O)c1ccccc1-2	-8%	-1%	20µM*	-10%	·	?
COC(=O)c1cc(NC(=O)Cn2c(=O)cnc3ccccc32)cc(C(=O)OC)c1	7%	-2%	0.35µM*	-19%	2%	16%
c1ccc(-c2nc(N3CCCCCC3)nc(-n3ccnc3)n2)cc1	1%	1%	-4%	-15%	-58%	-16%
CCCCC(=O)Nc1ccc(NC(=S)NC(=O)c2cccs2)cc1OC	-4%	2%	20µM*	-11%	26%[10 µM]	7%
CC(=O)Nc1ccc(Nc2nc(Cl)nc(Nc3ccc(NC(C)=O)cc3)n2)cc1	6%	-4%	1%	·	22%[10 µM]	-19%[9.22 µM]
C=CCC(C)(O)c1ccsc1 (stereo not given)	6%	6%	6%	-3%	23%	·
O=C(NCCCc1ccccc1)c1ccc(Br)o1	1%	5%	?	25µM*	-2%[0.074 µM]	5%
Cc1nc2cncnc2n(Cc2ccccc2)c1=O	·	·	14%	·	-16%	·
Cc1oc(-c2ccccc2Cl)nc1CSCC(=O)NC1CCCC1	0%	-1%	14µM*	-23%	-22%	11%[9.22 µM]
COc1ccc(-c2nn(-c3ccccc3)cc2/C=N/NC(=O)c2ccc3c(c2)OCO3)cc1	0%	?	?	?	9%	?
Cc1cc(C)nc(N2CCCC(C(=O)Nc3ccc4nc(C)c(C)nc4c3)C2)n1 (stereo not given)	-1%	?	16µM*	-14%	-7%[10 µM]	-4%
Cc1nc(-c2ccc(O)c(O)c2)cs1	-28%	16µM*	?	22µM*	-4%[10 µM]	-5%
O=C(c1cnc2ccccn2c1=O)N1CCCc2ccccc21	7%	13%	8.9µM*	-9%	0%	-6%
O=C1c2ccccc2C(=O)N1CCCCN(C(=O)c1ccc([N+](=O)[O-])cc1)c1ccc(Cl)cc1	-21%	-3%	1.6µM*	-6%	-26%	-13%
O=C(/C(=C\c1ccccc1)c1nc2ccccc2[nH]1)c1ccc(Cl)cc1	-11%	2%	12%	-8%	-54%[10 µM]	?
CC(C)=CCN1CCN(Cc2ccc(C#CC(C)(C)O)s2)CC1CCO (stereo not given)	22%	3%	4%	·	6%[10 µM]	14%[9.22 µM]
Cc1ccc(NC(=O)C(NC2CCCc3ccccc32)c2ccccc2)cc1Cl (stereo not given)	?	0%	14µM*	-14%	12%[10 µM]	3%

Assay outcomes from PubChem.
